Compound activity from PubChem BioAssay.
Shown are actives, neighbours in structure and some others; about 2.1% of the full set was active somewhere.
Rin1-Abl PPI inh = human Rin1-Abl interaction inhibition | TR-FRET Rin1/Abl binding, biochemical | inhibition, % at 7.35 µM | 0.4% of 360,000 active | AID 588664; in the data active = inhibition above about 5%, passing the limit was not always enough
Target sequence (P00519 whole entry, looked up): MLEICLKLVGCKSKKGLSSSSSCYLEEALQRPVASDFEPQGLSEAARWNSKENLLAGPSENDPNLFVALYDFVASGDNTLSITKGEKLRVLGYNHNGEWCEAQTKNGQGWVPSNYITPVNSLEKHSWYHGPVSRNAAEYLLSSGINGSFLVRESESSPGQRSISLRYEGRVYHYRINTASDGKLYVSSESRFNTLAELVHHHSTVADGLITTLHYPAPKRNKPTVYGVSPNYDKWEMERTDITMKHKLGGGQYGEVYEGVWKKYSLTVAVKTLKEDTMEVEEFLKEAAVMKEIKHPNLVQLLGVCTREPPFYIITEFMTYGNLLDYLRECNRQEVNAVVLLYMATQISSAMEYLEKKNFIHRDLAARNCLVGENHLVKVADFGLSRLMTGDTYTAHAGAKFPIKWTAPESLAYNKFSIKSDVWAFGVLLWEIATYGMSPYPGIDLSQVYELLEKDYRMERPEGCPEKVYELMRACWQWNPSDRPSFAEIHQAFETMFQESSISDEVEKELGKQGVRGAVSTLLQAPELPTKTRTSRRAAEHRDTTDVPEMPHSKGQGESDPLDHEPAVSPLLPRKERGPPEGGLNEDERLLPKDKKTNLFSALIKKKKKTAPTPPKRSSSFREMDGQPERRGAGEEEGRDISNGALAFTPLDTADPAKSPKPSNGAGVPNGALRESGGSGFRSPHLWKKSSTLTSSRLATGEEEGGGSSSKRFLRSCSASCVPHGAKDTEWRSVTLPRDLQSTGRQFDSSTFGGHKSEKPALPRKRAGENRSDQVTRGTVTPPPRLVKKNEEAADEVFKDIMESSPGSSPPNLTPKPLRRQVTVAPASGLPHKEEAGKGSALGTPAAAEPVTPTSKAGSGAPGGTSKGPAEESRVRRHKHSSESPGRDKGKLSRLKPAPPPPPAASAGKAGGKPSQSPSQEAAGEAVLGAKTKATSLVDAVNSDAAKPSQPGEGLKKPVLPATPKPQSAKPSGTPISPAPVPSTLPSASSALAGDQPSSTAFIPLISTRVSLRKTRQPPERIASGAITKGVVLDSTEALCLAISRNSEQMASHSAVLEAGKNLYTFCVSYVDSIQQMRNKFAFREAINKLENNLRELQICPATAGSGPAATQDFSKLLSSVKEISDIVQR
Target sequence (Q13671 whole entry, looked up): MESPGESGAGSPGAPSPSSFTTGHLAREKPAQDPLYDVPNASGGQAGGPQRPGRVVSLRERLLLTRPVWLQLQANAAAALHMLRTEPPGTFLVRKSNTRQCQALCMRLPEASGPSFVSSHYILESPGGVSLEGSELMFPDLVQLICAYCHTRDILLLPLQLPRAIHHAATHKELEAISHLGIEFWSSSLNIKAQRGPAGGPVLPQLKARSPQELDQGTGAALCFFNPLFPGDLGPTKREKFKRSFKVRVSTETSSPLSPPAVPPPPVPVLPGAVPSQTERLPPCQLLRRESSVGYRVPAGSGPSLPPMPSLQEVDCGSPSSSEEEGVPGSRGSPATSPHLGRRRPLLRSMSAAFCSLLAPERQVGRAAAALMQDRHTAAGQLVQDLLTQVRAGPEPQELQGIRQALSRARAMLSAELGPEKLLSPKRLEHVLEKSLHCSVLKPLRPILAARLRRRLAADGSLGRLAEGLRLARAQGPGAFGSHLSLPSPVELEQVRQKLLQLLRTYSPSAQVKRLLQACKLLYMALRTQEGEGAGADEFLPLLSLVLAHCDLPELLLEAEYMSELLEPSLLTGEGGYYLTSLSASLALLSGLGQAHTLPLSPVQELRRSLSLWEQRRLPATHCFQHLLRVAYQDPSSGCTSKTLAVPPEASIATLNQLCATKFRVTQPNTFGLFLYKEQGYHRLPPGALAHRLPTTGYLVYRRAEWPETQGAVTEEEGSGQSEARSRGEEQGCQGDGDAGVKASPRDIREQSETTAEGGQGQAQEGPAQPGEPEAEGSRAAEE
Calb FLC = C. albicans growth modulation with fluconazole. C. albicans CaCi-2 (fluconazole-resistant clinical isolate) + fluconazole, Alamar Blue growth, 48 h. growth inhibition, % (test concentration not listed). 0.57% of 300,000 active. AID 1979;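 active = growth inhibition above about 58% in most replicates, limit read from the data, passing the limit was not always enough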;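 also: all wells also contain fluconazole at 8 µg/ml as a sub-toxic cotreatment; 0% = median of DMSO wells and 100% = median of geldanamycin control wells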
Fh CTSL1 inh = counter-screen for PFM18AAP inhibitors: inhibitors of F. hepatica cathepsin L1. recombinant F. hepatica cathepsin L1, Z-Leu-Arg-MCA fluorescence. inhibition, % at 5.96 µM. 0.49% of 300,000 active. AID 1906;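 active = inhibition above the mean of all tested compounds plus 3 SD, set per screening campaign, cut at about 17% in these data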;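 also: 0% = plate median of test compound wells and 100% = 1 µM Z-Phe-Ala-diazomethylketone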
PfM18AAP inh = PfM18AAP enzyme inhibition | recombinant PfM18AAP, H-Glu-NHMec fluorogenic cleavage | inhibition, % at 7.35 µM | 1.2% of 290,000 active;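 active = inhibition above the campaign mean inhibition over all tested compounds plus 3 SD, cut at about 28% in these data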;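 also: 0% = plate median of test compound wells and 100% = 2 mM ZnCl2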
* hit, by the source's call; . = no result shown.

SMILES	Rin1-Abl PPI inh	Calb FLC	Fh CTSL1 inh	PfM18AAP inh
CCn1c(NC(=O)c2cccs2)nc2ccccc21	0	78*	0	4
c1cc2c(cc1C1=NNC(=NC3CC3)SC1)OCCO2	0	21	-2	31*
CCOc1ccc(C2C3=C(CCCC3=O)Nc3ccc4ncccc4c32)cc1 (centres undefined)	-2	-2	-3	6
O=C(c1cccc2c1C(=O)N(Cc1cccnc1)C2)N1CCN(c2ccccc2)CC1	-3	-3	5	3
Cc1noc(C)c1COC(=O)c1ccc(S(=O)(=O)NCc2ccco2)cc1	-2	5	4	-5
CC(=O)Nc1cccc(NC(=S)Nc2cccc(Cl)c2C)c1	1	0	-1	31*
CCN1CCN(c2nc(C)nc3c2sc(=S)n3C)CC1	5	.	.	34*
O=C(/C=C/c1ccccc1)C1=C(O)C(=O)N(CCO)C1c1cccc([N+](=O)[O-])c1 (centres undefined)	0	-2	8	-3
COC(=O)C1=C(O)/C(=C\c2ccc(CNS(=O)(=O)c3ccc(Cl)cc3)o2)N=C1C	6	15	3	-15
Cc1[nH]c(=O)c(Cc2ccccc2)c(O)c1C#N	1	-1	-1	.
CNC(=O)c1ccc2c(c1)nnn2C	2	106*	0	-9
CCCC(c1nnnn1CCOC)N1CCN(c2nc3ccccc3s2)CC1 (centres undefined)	-1	27	1	0
COc1ccc(-n2nc(C(=O)NCC(=O)N3CCCC3)c3ccccc3c2=O)c(OC)c1	5	-1	1	4
C[C@H]1CN([C@@H](C)CO)C(=O)CCCn2nncc2CO[C@@H]1CN(C)Cc1ccc(-c2ccccc2)cc1	-2	.	.	.
CCOc1ccc(C(=O)C(C)OC(=O)Cn2cnc3c2c(=O)n(C)c(=O)n3C)cc1 (centres undefined)	2	1	-2	.
O=C(Cc1ccccc1)NC1(O)C(=O)c2ccccc2C1=O	4	0	34*	4
CN1CCc2c(sc(NC(=O)c3cc4cc([N+](=O)[O-])ccc4s3)c2C(N)=O)C1	.	97*	.	5
COC(C[C@H]1O[C@@H]1C(=O)[C@H](C)OCc1ccccc1)OC	1	11	74*	.
O=C(Nc1sc2c(c1C(=O)c1ccc(Cl)cc1)CCCC2)c1cccnc1	1	84*	4	-11
Cc1ccc(NC(=S)N2CCCC(O)C2)cc1 (centres undefined)	3	4	-2	-5
C/C(CC(=O)Nc1cc(C)ccn1)=N\NC(=O)c1cccc(C)c1	0	-9	3	-12
CN(CC(=O)Nn1cnnc1)S(=O)(=O)c1ccc(Br)cc1	2	-2	-2	30*
CC1C(=O)OC2C1CCC1(C)C3(C)C(=O)C=CC213 (centres undefined)	2	.	.	.
O=[N+]([O-])c1ccc(C(O)CN2CCN(c3ccccc3)CC2)cc1 (centres undefined)	4	1	-4	-6
CCCCNS(=O)(=O)c1ccc(Br)cc1N1CCC[C@H]1CO	-1	.	.	.
SMILES	Rin1-Abl PPI inh	Calb FLC	Fh CTSL1 inh	PfM18AAP inh
Cc1cc(N/N=C/c2c(O)ccc3ccccc23)nc(-c2ccccc2O)n1	-3	82*	3	-3
CS(=O)(=O)c1ccc(Sc2nc3ccccc3s2)c([N+](=O)[O-])c1	-4	2	-5	0
O=C(Nc1ccccc1N1CCOCC1)c1ccc(Cl)c(S(=O)(=O)NCc2ccco2)c1	-2	3	1	-4
C(=C\c1ccccc1)/C=N/Nc1nc(N2CCCCC2)nc(N2CCCCC2)n1	-1	93*	0	0
O=C(Cc1ccc(NC(=O)C2CCN(C(=O)CCc3ccccc3)CC2)cc1)Nc1ccc(C(=O)N2CCOCC2)cc1	4	.	.	.
NC(=S)N/N=C1\CCOc2ccc(Cl)cc21	-4	-17	63*	1
CC(=O)c1nn(-c2cccc(Br)c2)cc1C(=O)c1ccc(C)cc1	3	95*	6	-12
Cc1cccc2cc(CNCC3CCCO3)c(Cl)nc12 (centres undefined)	1	99*	-4	-1
CC(=O)NC1(C(Cl)(Cl)Cl)Oc2ccccc2O1	1	-8	0	-7
Cc1ccc(-n2c(Cc3ccccc3)n[nH]c2=S)c(C)c1	4	72*	8	0
O=C(NNS(=O)(=O)c1ccccc1)c1ccc([N+](=O)[O-])cc1	-2	21	1	29*
CC(C)OC(=O)CN1C(=O)S/C(=C/c2ccc(N3CCCCC3)o2)C1=O	-6	-11	17*	9
N#Cc1c(NC(=O)CSc2ncccn2)oc(-c2ccccc2)c1-c1ccccc1	1	7	8	6
Cc1nn(C)c(C)c1/C=C/C(=O)O	4	5	-2	-1
O=c1c2ccccc2ccc2ccccc12	-3	.	.	.
COc1cc(NC(=O)c2ccccc2)c(OC)cc1NC(=O)CN1C(=O)N(C)C2(CCCCC2)C1=O	2	.	.	.
CCCCC(=O)NC(c1ccc(Cl)cc1)c1ccc2cccnc2c1O (centres undefined)	3	97*	9	1
